According to PubChem BioAssay AID1259318 (Sanford-Burnham Center for Chemical Genomics, 2017):
In all, about 370,000 compounds went through this assay and about 3,000 (0.81%) were called active.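 Rule for the calls: active = activity above about 14% (limit read from the data; passing the limit was not always enough); inactive = the rest.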 What follows is part of a selection rich in actives, with near analogues and random picks from the rest.

molecular target: Nuclear receptor subfamily 1 group D member 1 (Homo sapiens) (UniProt P20393); experiment: Rev-erbα–DNA interaction modulation – biochemical, FITC-DNA, fluorescence polarization, uHTS, primary screen (AID 1259318); details: Rev-erbα–FITC-DNA binding, 90 min, at 10 µM, stronger effect = higher value;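 note: 0% = DMSO wells with 35 nM protein and 100% = DMSO wells with 750 nM protein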
Sequence (P20393 whole entry, looked up): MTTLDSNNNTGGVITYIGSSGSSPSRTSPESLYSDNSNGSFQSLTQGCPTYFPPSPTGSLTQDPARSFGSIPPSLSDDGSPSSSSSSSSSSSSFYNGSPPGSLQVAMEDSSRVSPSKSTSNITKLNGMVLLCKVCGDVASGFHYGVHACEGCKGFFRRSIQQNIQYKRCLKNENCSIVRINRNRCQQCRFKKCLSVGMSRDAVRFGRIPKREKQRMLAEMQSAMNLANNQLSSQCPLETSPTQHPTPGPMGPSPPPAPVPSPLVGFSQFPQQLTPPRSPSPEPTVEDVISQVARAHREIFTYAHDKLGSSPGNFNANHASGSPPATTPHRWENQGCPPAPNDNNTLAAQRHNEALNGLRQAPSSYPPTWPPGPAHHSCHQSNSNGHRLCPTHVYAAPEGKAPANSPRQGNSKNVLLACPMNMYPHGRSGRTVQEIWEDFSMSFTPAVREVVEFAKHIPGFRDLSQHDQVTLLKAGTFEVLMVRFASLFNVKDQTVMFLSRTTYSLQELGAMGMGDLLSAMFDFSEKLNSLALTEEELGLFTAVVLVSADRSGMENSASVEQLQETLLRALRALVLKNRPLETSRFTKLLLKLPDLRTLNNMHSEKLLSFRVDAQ

| Structure (SMILES) | activity |
| --- | --- |
| CC1CCCC(NC(=O)CSc2nccn2C)C1C (stereo not drawn) | -3.46% (inactive) |
| Cc1cccc(NC(=O)CCn2c(=O)oc3ccccc32)c1 | 4.67% (inactive) |
| COc1ccc(CN(C(=O)CSc2nnc(-c3ccc(OC)c(OC)c3)o2)c2ccc(F)cc2)cc1 | 4.8% (inactive) |
| CCCCNC(=O)CSc1nccn1Cc1ccccc1 | -5.53% (inactive) |
| O=C(OCc1ccccc1)c1ccc(O)cc1 | -3.01% (inactive) |
| COc1ccc(O)c(C(=O)c2cnc3c(c2)c(-c2ccc(F)cc2)c(C#N)c(=O)n3C)c1 | -4.88% (inactive) |
| CN(CCc1ccccn1)S(=O)(=O)c1ccc2c3c(cccc13)C(=O)N2 | 1.1% (inactive) |
| CN(C)S(=O)(=O)c1ccc(N2CCCC2)c(C(=O)Nc2cccc(F)c2)c1 | 6.34% (inactive) |
| O=C(Nc1cccc(Cl)c1)OC1CC2CC1[C@H]1CCCCN1[C@H]2Cc1ccccc1 (stereo partly drawn) | 0.26% (inactive) |
| CO/N=C(/C(=O)N[C@@H]1C(=O)N2C(C(=O)O)=C(CSc3nc(=O)c(O)nn3C)CS[C@H]12)c1csc(N)n1 | -8.75% (inactive) |
| Cc1ccc(NC(=O)Nc2cc(C)nn2-c2ccccc2)cc1 | -3.54% (inactive) |
| O=C(O)CCCCC(=O)O | -0.86% (inactive) |
| CN1C(=O)c2cccc3c(N)ccc(c23)C1=O | 275% (active) |
| O=C(CC1SC(=Nc2ccccc2)N(Cc2ccccn2)C1=O)Nc1cccc(Cl)c1 (stereo not drawn) | 1.93% (inactive) |
| NC1=NC(c2ccc([N+](=O)[O-])cc2)N(c2ccc(F)cc2)C(N)=N1 (stereo not drawn) | 5.54% (inactive) |
| CCCNC(=O)Nc1ccc2c(c1)C(=O)N(C)[C@H]1CC[C@H](CC(=O)NCC3CCCCC3)O[C@@H]1CO2 | 119% (active) |
| COc1ccc(-c2c(C)cc3oc(=O)cc(-c4ccccc4)c3c2C)cc1C=O | 18.5% (active) |
| Cc1sc2ncnc(N3CCC(C(=O)Nc4nc5ccc(Cl)cc5s4)CC3)c2c1C | 42.2% (active) |
| CC(C)(C)OC(=O)C[C@@H]1C/C=C\C[C@H](CC(=O)N[C@@H](CO)Cc2ccccc2)C(=O)N[C@H](Cc2ccccc2)COC1=O | -3.46% (inactive) |
| CC(Oc1ccccc1)C(=O)N[C@@H]1C(=O)N2[C@@H]1SC(C)(C)[C@@H]2C(=O)O (stereo partly drawn) | -0.45% (inactive) |
| COCCCNc1nc2c(-c3cccc(C(F)(F)F)c3)nnn2c2ccccc12 | 15.6% (inactive) |
| CCCCCCSc1ccc([C@@H]2[C@H]3C(=O)N(CC)C(=O)[C@H]3[C@]3(C(=O)OC)CCCCN23)cc1 | -1.1% (inactive) |
| Cc1ccc(CS(=O)(=O)CCC(=O)NCc2ccc(F)cc2)cc1 | -2.15% (inactive) |
| COC(=O)[C@]12C[C@H](CC(=O)NCc3ccccc3)C(=O)N(CCC3=CCCCC3)C1=C[C@H](C(C)C)O[C@@H]2C1CC1 | -4.75% (inactive) |
| Nc1nc(/C(=C/CC(=O)O)C(=O)N[C@@H]2C(=O)N3C(C(=O)O)=CCS[C@H]23)cs1 | -0.02% (inactive) |
| O=C(CCn1c(=S)[nH]c2cc3c(cc2c1=O)OCO3)NCc1ccc(Cl)cc1 | 21.7% (active) |

| Structure (SMILES) | activity |
| --- | --- |
| N#Cc1cccc(NC(=O)COC(=O)c2ccccc2C(=O)c2ccc(Cl)c([N+](=O)[O-])c2)c1 | 3.08% (inactive) |
| C=CCN(N=Nc1cccc([N+](=O)[O-])c1)c1cccc([N+](=O)[O-])c1 | 9.23% (inactive) |
| COc1cc(OC)c(N2CC(C(=O)Nc3cc(Cl)ccc3N3CCOCC3)CC2=O)cc1Cl (stereo not drawn) | 15.7% (active) |
| Cc1cc2cc3c(cc2nc1SCC(=O)Nc1c(C)cccc1C)CCC3 | 63.4% (active) |
| CCn1c(CNC(=O)c2ccco2)nnc1SCC(=O)Nc1cccc(F)c1 | -8.25% (inactive) |
| Fc1ccc(CNc2nc3ccccc3n3nnnc23)cc1 | 40.6% (active) |
| CC1(C)C2CC[C@]3(C)C(C(=O)C=C4[C@@H]5C[C@@](C)(C(=O)O)CC[C@]5(C)CC[C@]43C)[C@@]2(C)CC[C@@H]1O (stereo partly drawn) | -5.93% (inactive) |
| CCOC(=O)c1ccc(NC(=S)Nc2cc(C)cc(C)n2)cc1 | 25.7% (active) |
| CC1(C)CC2CC(C)(CN2c2ncnc3ccc(Br)cc23)C1 (stereo not drawn) | 20.4% (active) |
| O=C(C1CCN(S(=O)(=O)Cc2ccccc2)CC1)N1CCCc2ccccc21 | -2.58% (inactive) |
| COC(=O)c1ccccc1N=Nc1c(C)[nH][nH]c1=O | 3.84% (inactive) |
| COc1ccc(N(Cc2ccc(N(C)C)cc2)C(=O)c2ccc(S(C)(=O)=O)cc2)cc1 | -2.66% (inactive) |
| CCCCC(=O)N[C@@H]1CC[C@@]23CCCN2C(=O)CCC[C@H]3[C@H]1C | 1.41% (inactive) |
| COc1ccc(-n2nc3c(c2NC(=O)c2ccc(N4C(=O)CCC4=O)cc2)CSC3)cc1 | 1.69% (inactive) |
| COCc1cc(C)nc(Nc2cc(C)ccc2C)c1C#N | 1.3% (inactive) |
| CCCN1C(=O)C(NC(C)=O)c2cc(OC)ccc21 (stereo not drawn) | 1.76% (inactive) |
| Cc1nn(CCOc2ccc(Br)cc2)c(C)c1[N+](=O)[O-] | 3.89% (inactive) |
| COc1ccc2sc(-c3ccccc3OC)c(-c3ccc(OCCN4CCCC4)cc3)c2c1 | 2.94% (inactive) |
| CSCC[C@H](NC(=O)N1CCn2c1nc1ccccc12)C(=O)NC1CCCCC1 | 0.83% (inactive) |
| O=C(NCCCN1CCCCCC1)c1ccc(N2CCCC2=O)cc1 | -2.08% (inactive) |
| CCC1CCC2(CC1)NC(=O)N(CC(=O)Nc1ccc(OC)cc1)C2=O (stereo not drawn) | -2.27% (inactive) |
| CC(=O)c1c(C)[nH]c(C(=O)OCC(=O)NCCC(C)C)c1C | 4.11% (inactive) |
| Cc1cc(Br)ccc1NC(=O)c1sc2ncn(CC(=O)N3CCN(c4ccccn4)CC3)c(=O)c2c1C | 58.2% (active) |
| COc1ccc(N2CCN(CCNS(=O)(=O)c3ccc(C(C)(C)C)cc3)CC2)cc1 | 5.09% (inactive) |
| CC(C)(C)NC(=O)C(c1cccnc1)N(C(=O)c1cnco1)c1ccc(C(C)(C)C)cc1 (stereo not drawn) | 0.3% (inactive) |
| CCOC(=O)c1c(C)[nH]c(C(=O)NCCN2CCOCC2)c1C | 1.96% (inactive) |

| Structure (SMILES) | activity |
| --- | --- |
| CC(C)CC(=O)Nc1cc(C(F)(F)F)ccc1N1CCOCC1 | -4.25% (inactive) |
| COc1ccc(CCNc2cc(C)nc3c(-c4ccc(Cl)cc4)c(C)nn23)cc1OC | 7% (inactive) |
| Cc1cc(=O)oc2c(C(=O)c3ccccc3)c(OCC(N)=O)ccc12 | 1.4% (inactive) |
| CN(C(N)=NC(=O)/C=C/c1ccccc1)C(C#Cc1ccccc1)Cc1ccccc1 (stereo not drawn) | -4.88% (inactive) |
| COc1ccc(C)cc1NC(=O)NCCCCc1ccccc1 | -4.58% (inactive) |
| CCC1Nc2ncnc(N3CCN(c4ccccc4)CC3)c2N(Cc2ccc(Cl)cc2)C1=O (stereo not drawn) | -0.29% (inactive) |
| COc1ccc(Cl)cc1-c1cc(C(=O)Nc2cc(OC)c(OC)c(OC)c2)[nH]n1 | 0.68% (inactive) |
| CCCCN1CCN(C(=O)c2ccc3c(c2)NC(=O)C(C)(C)O3)CC1 | -3.01% (inactive) |
| Cc1ccc(C(=O)C2CCN(CC(=O)NCCC(C)C)CC2)cc1 | -0.72% (inactive) |
| C=C(C)C1CC=C(C)/C(=N/NC(=O)CCCNc2cccc(C)c2)C1 (stereo not drawn) | -3.69% (inactive) |
| CC(NC(=S)Nc1ccccc1)C(c1cccs1)N1CCOCC1 (stereo not drawn) | 4.26% (inactive) |
| COc1ccc(-n2nc3c(N4CCC(C(=O)NCc5ccccc5)CC4)nnc(C)c3c2C)cc1 | 54.2% (active) |
| CC(C)(C)N1CC(c2nc3ccccc3n2Cc2ccc(F)cc2)CC1=O (stereo not drawn) | -4.96% (inactive) |
| C[n+]1ccc(/C=C/c2c[nH]c3ccccc23)cc1 | 169% (active) |
| CCOC(=O)c1ccc(NC(=O)c2c(N)n(C)c(=O)[nH]c2=O)cc1 | 2.83% (inactive) |
| O=C(CN1C(=O)COc2ccccc21)Nc1ccc(F)cc1 | -4.74% (inactive) |
| O=C(/C=C/c1ccc(Cl)cc1)Nc1ccc(Br)cn1 | -0.31% (inactive) |
| CC(C)NC(=O)CCCn1c(=S)[nH]c2cc3c(cc2c1=O)OCO3 | -1.56% (inactive) |
| CC(C)C(C)NC(=O)COc1nc2ccccc2nc1N(C)C1CCCCC1 (stereo not drawn) | 62.5% (active) |
| CO/N=C(\C(=O)N[C@@H]1C(=O)N2C(C(=O)O)=CCS[C@H]12)c1csc(N)n1 | -1.64% (inactive) |
| COc1ccc(S(=O)(=O)N2CCN(c3cnccn3)CC2)cc1 | 0.63% (inactive) |
| O=C(NCCCc1ccccc1)[C@H](Cc1ccccc1)NC1(C(=O)NCCc2c[nH]c3ccccc23)CCC1 | 1.61% (inactive) |
| CCOc1ccc(NC(=O)CN(C)C(=O)CCSc2ccc(F)cc2)cc1OCC | -6.91% (inactive) |
| CS(=O)(=O)Nc1cccc(C2=NN(C(=O)c3cccc(F)c3)C(c3cccs3)C2)c1 (stereo not drawn) | 1.7% (inactive) |
| O=C(COc1ccc(Cl)cc1)N1CCN(S(=O)(=O)c2ccc(Cl)cc2)CC1 | -0.97% (inactive) |
| CCOC(=O)c1sc(=NC(=O)/C=C/c2cccs2)n(C)c1C | -0.21% (inactive) |

| Structure (SMILES) | activity |
| --- | --- |
| CC(C)(C)c1ccc(/C=C2\SC(=O)N=C2N)cc1 | 0.2% (inactive) |
| Cc1cccc(NC(=O)CSc2nc3c(c(=O)[nH]2)CCC3)c1C | -4.62% (inactive) |
| CC(C)C(C)NC(=O)COc1ncnc2ccccc12 (stereo not drawn) | 1.73% (inactive) |
| Cc1cc(Br)cn2c(Cc3ccccc3C(F)(F)F)c(-c3ccc(Cl)cc3)nc12 | 24.8% (active) |
| COc1cc2cc(CN(CCN3CCCC3)C(=O)Nc3ccccc3Cl)c(=O)[nH]c2cc1OC | 1.22% (inactive) |
| CN(Cc1nc(-c2cnccn2)no1)Cc1n[nH]c2c1CCCCC2 | -2.14% (inactive) |
| O=C(CCC(=O)c1cccs1)NC1CCCCCC1 | 3.87% (inactive) |
| CC1(C)OC[C@@H](COC(=O)CCc2ccc(OC[C@@H](O)CNCCNC(=O)N3CCOCC3)cc2)O1 | 0.02% (inactive) |
| S=c1nccc(-c2cc(Cl)sc2Cl)[nH]1 | 20.9% (active) |
| Cc1[nH]c2ccccc2c1C(=O)c1cc([C@H](NC(=O)OC(C)(C)C)C(C)C)sc1N | 8.9% (inactive) |
| CCn1c(SCC(C)=O)nc2sc3c(c2c1=O)CCCC3 | -1.07% (inactive) |
| COc1ccc(-c2nc3n(c(=O)c2C#N)CCS3)c(OC)c1 | 0.62% (inactive) |
| O=S1(=O)c2ccc(N3CCN(Cc4ccccc4F)CC3)cc2Oc2ccccc2CN1Cc1cn(Cc2ccc(Cl)cc2)nn1 | -0.02% (inactive) |
| COc1ccc(CNC(=O)C2CCN(C(=O)c3ccccc3)CC2)cc1 | 1.27% (inactive) |
| COC(=O)C(C)Sc1ccc2nnc(-c3cccc(F)c3)n2n1 (stereo not drawn) | 1.26% (inactive) |
| CCOC(=O)N1CCN(C(=O)COCc2cc(-c3ccc4c(c3)OCO4)on2)CC1 | 2.06% (inactive) |
| CCOC(=O)c1[nH]c2ccc(C)cc2c1N=C(C)N(C)C | 0.97% (inactive) |
| CCOc1ccc2nc(Cl)c(C3CC(c4ccccc4)=NN3C(=O)c3cccs3)cc2c1 (stereo not drawn) | 36% (active) |
| O=S(=O)(c1cccs1)N1CCCc2nc(-c3ccc(Br)cc3)ccc21 | 1.38% (inactive) |
| Cn1nccc1NS(=O)(=O)c1ccc(F)cc1 | 3.3% (inactive) |
| CCCCNc1c(-c2cccc(Sc3ccc(OC)cc3)c2)nc2ccccn12 | -0.18% (inactive) |
| CCC(C)NC(=O)C1c2ccccc2C(=O)N1Cc1ccccc1 (stereo not drawn) | -2.38% (inactive) |
| CC(=O)c1c(N2CCOCC2)nc(=S)n(Cc2ccccc2)c1C | -2.43% (inactive) |
| Cc1ccc(-c2nc3c(Cl)cc(C(F)(F)F)cn3c2Cc2cccc(Cl)c2)cc1 | -1.02% (inactive) |
| COc1ccc(C2=NN(C(=O)CSc3nc(=O)n4ccc(C)cc4n3)C(c3ccc(C)cc3)C2)cc1 (stereo not drawn) | 37.8% (active) |
